MEKK3 PB1 HTS = modulators of MEKK3-MEK5 PB1 binding, primary screen, biochemical, wildtype MEKK3, multiplex bead flow cytometry, Alexa488-MEK5; 1.4% of 290,000 active; Mitogen-activated protein kinase kinase kinase 3 (Homo sapiens), Q99759; AID 1529, 2009; binding response (% of control), % at 10 µM; bead-based flow cytometry, Alexa488-MEK5 binding to MEKK3; actives lie on both sides; 0 = blocked by unlabeled MEK5, 100 = vehicle;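 active = binding response more than 3 SD above or below the average of its plate-row segment, actives on both sides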;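 note: Alexa488 bead fluorescence after subtracting the streptavidin-only scavenger bead signal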
MEKK2mut PB1 HTS = MEK5 binding signal on mutant MEKK2 PB1, primary screen, biochemical, multiplex bead flow cytometry, Alexa488-MEK5; Alexa488-MEK5 binding to MEKK2 mutant; percent response, % at 10 µM; 0.35% of 290,000 active; in the data active = percent response above about 24%, passing the limit was not always enough
MEKK2 WT-MEK5 = modulators of MEK5 binding to wildtype MEKK2, primary screen, biochemical, multiplex bead flow cytometry, Alexa488-MEK5; Mitogen-activated protein kinase kinase kinase 2 (Homo sapiens), Q9Y2U5; Alexa488-MEK5 binding to MEKK2 WT; actives lie on both sides; binding response (% of control), % at 10 µM; 1.1% of 290,000 active; in the data active = binding response below about 67% or above about 130%
GRK2 inh = compounds blocking aptamer binding on GRK2 – biochemical, human GRK2, bead flow cytometry, HTS, primary screen. FAM-aptamer displacement from GRK2. inhibition of aptamer binding, % at 10 µM. Beta-adrenergic receptor kinase 1 (Homo sapiens), P25098. 0.59% of 330,000 active;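 active = inhibition of aptamer binding above 40%, roughly 3 SD of noise, on plates passing a quality check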;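 note: median bead fluorescence of bound FAM aptamer so fluorescent compounds give negative values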
Target sequence (P25098 whole entry, looked up): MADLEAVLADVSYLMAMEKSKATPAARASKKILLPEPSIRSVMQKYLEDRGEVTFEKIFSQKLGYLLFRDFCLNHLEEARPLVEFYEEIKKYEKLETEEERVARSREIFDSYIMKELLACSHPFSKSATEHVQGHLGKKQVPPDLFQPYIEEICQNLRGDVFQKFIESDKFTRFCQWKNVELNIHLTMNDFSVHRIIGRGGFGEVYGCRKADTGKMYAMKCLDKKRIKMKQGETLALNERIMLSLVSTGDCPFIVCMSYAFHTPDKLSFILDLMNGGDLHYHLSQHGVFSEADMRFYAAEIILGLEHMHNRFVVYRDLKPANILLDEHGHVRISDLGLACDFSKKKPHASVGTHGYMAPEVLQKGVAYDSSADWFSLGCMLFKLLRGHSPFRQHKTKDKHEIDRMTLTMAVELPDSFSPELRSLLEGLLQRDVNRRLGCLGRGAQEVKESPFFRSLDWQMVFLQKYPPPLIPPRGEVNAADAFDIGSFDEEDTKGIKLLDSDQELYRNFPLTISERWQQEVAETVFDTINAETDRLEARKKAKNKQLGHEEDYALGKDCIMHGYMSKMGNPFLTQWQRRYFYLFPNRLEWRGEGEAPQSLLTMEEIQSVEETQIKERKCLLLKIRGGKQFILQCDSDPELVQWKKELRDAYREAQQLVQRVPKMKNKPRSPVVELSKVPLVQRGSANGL
GRK2 inh confirm = GRK2 aptamer-displacing inhibitors, retest, confirmation, biochemical, cherry pick 1, bead flow cytometry; bead-bound GRK2, FAM-aptamer displacement; shares compounds with GRK2 inh; AID 504451, 2011; 4% of 2,000 active; aptamer displacement, % at 10 µM;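 active = aptamer displacement above 40%, near three times the noise of non-fluorescent compounds, on plates passing quality checks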;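 note: negative values mostly reflect intrinsic compound fluorescence rather than true enhancement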
FAM quench CP1 = quenches fluorescent RNA aptamer, GRK2 hit artifact; 2,000 tested, under 10 active; AID 504580; fluorescence response (% of DMSO), % at 10 µM; shares compounds with GRK2 inh; Carboxyfluorescein RNA aptamer on beads, flow cytometry quenching; stronger effect = lower value;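 active = compounds that quench the bead-bound fluorescent RNA probe, cutting fluorescence to under half of the solvent control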;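 note: counterscreen run without GRK2 so only probe quenching by compound is measured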
GRK2 confirm 2 = GRK2 aptamer-displacing inhibitors, hit retest, confirmation, biochemical, cherry pick 2, bead flow cytometry; shares compounds with GRK2 inh; bead-bound GRK2, FAM-aptamer displacement; inhibition of aptamer binding, % at 10 µM; 360 tested, under 10 active;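 active = inhibition of aptamer binding above 40%, about triple the noise seen with nonglowing compounds, on plates passing quality control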;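 note: negative values mostly come from compounds that fluoresce themselves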
FAM quench SP = counter-screen for GRK2 binding hits: quenchers of fluorescent RNA aptamer. carboxyfluorescein RNA aptamer beads, flow cytometry quenching; stronger effect = lower value. fluorescence response vs DMSO, % at 10 µM. 360 tested, under 10 active. AID 588494. shares compounds with GRK2 inh;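 active = response vs DMSO under 50%, meaning signal dropped by over half, treated as fluorescence quencher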;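 note: labelled aptamer on streptavidin beads without GRK2 as a quench counter-screen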
A number is an active result. A selection: hits, their analogues and other compounds. The true share with any hit is near 2.5%.

`O=Cc1ccc(OCC(=O)Nc2ccccc2-c2ccccc2)cc1` gave MEKK3 PB1 HTS inactive, MEKK2mut PB1 HTS inactive, MEKK2 WT-MEK5 inactive, GRK2 inh 61, GRK2 inh confirm inactive and FAM quench CP1 inactive.
Screening O=Cc1nc(-c2ccccc2Cl)n2ccccc12 returned MEKK3 PB1 HTS inactive, MEKK2mut PB1 HTS inactive, MEKK2 WT-MEK5 inactive, GRK2 inh 45, GRK2 inh confirm inactive and FAM quench CP1 inactive.
Screening COc1cccc(C2C(C(N)=O)=C(C)Nc3nc(-c4cccc(Cl)c4)nn32)c1 (stereo not drawn) returned MEKK3 PB1 HTS inactive, MEKK2mut PB1 HTS inactive, MEKK2 WT-MEK5 inactive and GRK2 inh inactive.
O=C(N/N=C\c1cc([N+](=O)[O-])ccc1N1CCOCC1)c1ccccn1 was read as MEKK3 PB1 HTS inactive, MEKK2mut PB1 HTS inactive, MEKK2 WT-MEK5 inactive, GRK2 inh 89, GRK2 inh confirm inactive and FAM quench CP1 inactive.
O=[N+]([O-])c1ccccc1CSc1ccccn1 was read as MEKK3 PB1 HTS inactive, MEKK2mut PB1 HTS inactive, MEKK2 WT-MEK5 inactive and GRK2 inh inactive.
For CCS(=O)(=O)c1ccc2oc(SCC(=O)Nc3ccc(OC)c(OC)c3)nc2c1 the results were MEKK3 PB1 HTS inactive, MEKK2mut PB1 HTS inactive, MEKK2 WT-MEK5 inactive and GRK2 inh inactive.
`CCC(Oc1ccccc1)C(=O)Nc1nnc(S(=O)(=O)Nc2ccccc2)s1` (stereo not drawn) gave MEKK3 PB1 HTS inactive, MEKK2mut PB1 HTS inactive, MEKK2 WT-MEK5 inactive, GRK2 inh 49, GRK2 inh confirm inactive and FAM quench CP1 inactive.
For Cn1ncc2c(=O)n(/N=C/c3ccccc3)cnc21 the results were MEKK3 PB1 HTS inactive, MEKK2mut PB1 HTS inactive, MEKK2 WT-MEK5 inactive and GRK2 inh inactive.
CC(C)(C(=O)c1ccccc1)/[N+]([O-])=C/c1ccc(Br)cc1 was read as MEKK3 PB1 HTS inactive, MEKK2mut PB1 HTS inactive, MEKK2 WT-MEK5 inactive, GRK2 inh 60, GRK2 inh confirm inactive and FAM quench CP1 inactive.
`CCC1Nc2ncnc(N3CCOCC3)c2N(Cc2ccc(OC)cc2)C1=O` (stereo not drawn) gave GRK2 inh inactive.
For Cc1ccc(CNS(=O)(=O)c2cn(C)cn2)cc1 the results were MEKK3 PB1 HTS inactive, MEKK2mut PB1 HTS inactive, MEKK2 WT-MEK5 inactive and GRK2 inh inactive.
For Cn1c(=O)c2c(ncn2CC(=O)N2CCc3ccccc3C2)n(C)c1=O the results were MEKK3 PB1 HTS inactive, MEKK2mut PB1 HTS inactive, MEKK2 WT-MEK5 inactive, GRK2 inh 58, GRK2 inh confirm inactive and FAM quench CP1 inactive.
Screening CCOc1ccc(CCNC(=O)CN2C(=O)NC3(CCCCC3C)C2=O)cc1OCC (stereo not drawn) returned GRK2 inh inactive.
O=C(NNc1ccc(Cl)cc1)c1sccc1Cl was read as MEKK3 PB1 HTS inactive, MEKK2mut PB1 HTS inactive, MEKK2 WT-MEK5 inactive and GRK2 inh inactive.
Cc1ccc[n+](CC(=O)c2ccc(Br)cc2)c1 was read as MEKK3 PB1 HTS inactive, MEKK2mut PB1 HTS inactive, MEKK2 WT-MEK5 inactive, GRK2 inh 75, GRK2 inh confirm inactive and FAM quench CP1 inactive.
Screening CC(Nc1nc(-c2ccc(F)cc2)cs1)c1nc2cc(Cl)c(N3CCCCC3)cc2n1CCOCCO (stereo not drawn) returned MEKK3 PB1 HTS inactive, MEKK2mut PB1 HTS inactive, MEKK2 WT-MEK5 inactive, GRK2 inh inactive, GRK2 inh confirm inactive and FAM quench CP1 inactive.
Screening Cc1cccn2c(=O)c3cc(C(=O)NCCN4CCOCC4)c(=N)n(CCN4CCOCC4)c3nc12 returned MEKK3 PB1 HTS inactive, MEKK2mut PB1 HTS inactive, MEKK2 WT-MEK5 inactive, GRK2 inh 41, GRK2 inh confirm inactive and FAM quench CP1 inactive.
Cc1ccc(NC(=O)C2CCC(=O)N2)cc1C (stereo not drawn) was read as MEKK3 PB1 HTS inactive, MEKK2mut PB1 HTS inactive, MEKK2 WT-MEK5 inactive and GRK2 inh inactive.
For Nc1ccc2oc3ccc(N)cc3c(=O)c2c1 the results were MEKK3 PB1 HTS inactive, MEKK2mut PB1 HTS inactive, MEKK2 WT-MEK5 inactive and GRK2 inh inactive.
Screening O=C1CCC(C(=O)N2CCOCC2)CN1Cc1ccc(Cl)cc1 (stereo not drawn) returned MEKK3 PB1 HTS inactive, MEKK2mut PB1 HTS inactive, MEKK2 WT-MEK5 inactive and GRK2 inh inactive.
Screening O=C1CCCc2c1[nH]c1c(Br)cccc21 returned MEKK3 PB1 HTS inactive, MEKK2mut PB1 HTS inactive, MEKK2 WT-MEK5 inactive and GRK2 inh inactive.
Screening c1ccc2c(c1)Oc1cccc3cccc-2c13 returned MEKK3 PB1 HTS inactive, MEKK2mut PB1 HTS inactive, MEKK2 WT-MEK5 inactive and GRK2 inh inactive.
`Cc1cc(NC(=O)Nc2cccc(C(F)(F)F)c2)n(C)n1` gave MEKK3 PB1 HTS inactive, MEKK2mut PB1 HTS inactive, MEKK2 WT-MEK5 inactive, GRK2 inh 74, GRK2 inh confirm inactive and FAM quench CP1 inactive.
`CCc1ccc(NC(=O)COC(=O)/C=C/c2ccco2)cc1` gave GRK2 inh 70, GRK2 inh confirm inactive and FAM quench CP1 inactive.
`CCN1CCCC1Cn1cnc2c([nH]c3ccc(Cl)cc32)c1=O` (stereo not drawn) gave MEKK3 PB1 HTS inactive, MEKK2mut PB1 HTS inactive, MEKK2 WT-MEK5 inactive, GRK2 inh 92, GRK2 inh confirm inactive and FAM quench CP1 inactive.
Screening Cc1ccccc1-c1nc2ccccc2c(=O)n1C1CCS(=O)(=O)C1 (stereo not drawn) returned MEKK3 PB1 HTS inactive, MEKK2mut PB1 HTS inactive, MEKK2 WT-MEK5 inactive and GRK2 inh inactive.
CNC(=S)N(Cc1ccco1)Cc1cc2cc(OC)c(OC)cc2[nH]c1=O was read as MEKK3 PB1 HTS inactive, MEKK2mut PB1 HTS inactive, MEKK2 WT-MEK5 inactive and GRK2 inh inactive.
COc1cccc(C(=O)Nc2cc(NC(=O)c3cccs3)ccc2C)c1 was read as MEKK3 PB1 HTS inactive, MEKK2mut PB1 HTS inactive, MEKK2 WT-MEK5 inactive and GRK2 inh inactive.
For CCC(C(=O)NCC1CCCO1)N(Cc1ccc(F)cc1)C(=O)CNS(=O)(=O)c1ccccc1 (stereo not drawn) the results were MEKK3 PB1 HTS inactive, MEKK2mut PB1 HTS inactive, MEKK2 WT-MEK5 inactive, GRK2 inh 78, GRK2 inh confirm inactive and FAM quench CP1 inactive.

From PubChem BioAssay
